The values that follow come from PubChem BioAssay (NCATS).

Records with an inconclusive call do not appear. Calls of active or inactive are those of the source. Calls follow the shape of the dose curve; as a rule, active = well fitted curve in the direction sought with a large enough effect; inconclusive = small, poorly fitted or top-dose-only effect, or another doubt; inactive = no such curve, though single readings can be large; an effect the other way counts as inactive or inconclusive.

Experiment [1] in a line: Quantitative highthroughput screen to assess conditional lethalithy of NOMO1 cells grown in RPMI1640 with untreated serum (RPMI+s) (AID 1963876). Also: nearly all actives have a fitted effect of over 35% in size. The following applies: NOMO1 AML cells in RPMI+serum, CellTiter-Glo viability, 48 h; series mostly up to 45.8 µM. The procedure, abridged: (§1)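 Each medium arm—HPLM with 10% dialyzed FBS, or RPMI1640 with 5 mM glucose and 10% untreated or dialyzed FBS—was screened against an 11-point, 3-fold compound titration for 48 h at 37 °C, with CellTiter-Glo luminescence as endpoint.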
A general note: In ATP-based viability assays light output follows the ATP content of the culture.

A short description of experiment [2]: Quantitative highthroughput screen to assess conditional lethalithy of NOMO1 cells grown in RPMI1640 with dialyzed fetal bovine serum (RPMI+ds) (AID 1963877). Also: nearly all actives have a fitted effect of over 30% in size. The following applies: NOMO1 in RPMI+dialyzed FBS viability, ATP luminescence, 48 h; series mostly up to 45.8 µM. The procedure, abridged: as §1
Experiment [3] is described as follows: Quantitative highthroughput screen to assess conditional lethalithy of NOMO1 cells grown in Human Plasma-Like Medium with dialyzed fetal bovine serum (HPLM+ds) (AID 1963878). Also: nearly all actives have a fitted effect of over 35% in size. The following applies: NOMO1 AML cells in HPLM+ds, CellTiter-Glo viability, 48 h; series mostly up to 45.8 µM. The procedure, abridged:
as §1

A short description of experiment [4]: Quantitative highthroughput screen to assess conditional lethalithy of P12 Ichikawa cells grown in Human Plasma-Like Medium with dialyzed fetal bovine serum (HPLM+ds) (AID 1963879). Also: nearly all actives have a fitted effect of over 35% in size. The following applies: ATP luminescence, 48 h; Potency: viability; series mostly up to 45.8 µM. The procedure, abridged: as §1
Experiment [5] in a line: Quantitative highthroughput screen to assess conditional lethalithy of P12 Ichikawa cells grown in RPMI1640 with dialyzed fetal bovine serum (RPMI+ds) (AID 1963880). Also: nearly all actives have a fitted effect of over 35% in size. The settings on record: ATP luminescence, 48 h; Potency: P12-Ichikawa viability; series mostly up to 45.8 µM. The procedure, abridged:
as §1

A short description of experiment [6]: Quantitative highthroughput screen to assess conditional lethalithy of P12 Ichikawa cells grown in RPMI1640 with untreated serum (RPMI+s) (AID 1963881). Also: nearly all actives have a fitted effect of over 35% in size. The settings on record: ATP luminescence, 48 h; Potency: viability; series mostly up to 45.8 µM. In outline:
as §1

A short description of experiment [7]: Quantitative highthroughput screen to assess conditional lethalithy of SEM cells grown in Human Plasma-Like Medium with dialyzed fetal bovine serum (HPLM+ds) (AID 1963882). Also: nearly all actives have a fitted effect of over 35% in size. The following applies: SEM B-ALL cells in HPLM+ds, CellTiter-Glo viability, 48 h; series mostly up to 45.8 µM. The procedure, abridged:
as §1

Experiment [8] in a line: Quantitative highthroughput screen to assess conditional lethalithy of SEM cells grown in RPMI1640 with unreated serum (RPMI+s) (AID 1963883). Also: nearly all actives have a fitted effect of over 35% in size. The settings on record: SEM B-ALL cells, CellTiter-Glo viability, 48 h; series mostly up to 45.8 µM. The procedure, abridged:
as §1

Experiment [9] is described as follows: Viability qHTS for spleen associated tyrosine kinase inhibitor (SYKi) drug resistant MV4-11 cells (AID 1963824). Also: nearly all actives have a fitted effect of over 35% in size. The following applies: SYKi-resistant MV4-11 viability, CellTiter-Glo, 72 h; series mostly up to 45 µM. The procedure, abridged: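 SYK-inhibitor-resistant MV4-11 AML cells were seeded at 500 per well onto compound and cultured 72 hours (37 °C, 5% CO2). CellTiter-Glo was then added, and after 10 min at room temperature, luminescence gave viability.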
In general terms: qHTS replaces the single test concentration by a dilution series.

Experiment [10] is described as follows: Cellular viability qHTS for adrenocortical cancer (ACC) cell line NCI-H295R (AID 1963990). Also: nearly all actives have a fitted effect of over 60% in size. The settings on record: CellTiter-Glo ATP luminescence, 48 h; series mostly up to 46.1 µM. The procedure, abridged:
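Viability of NCI-H295R after 48 h of treatment (final up to 46 uM) measured through cellular ATP luminescence.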

Experiment [11] in a line: Quantitative highthroughput screen to assess conditional lethalithy of SEM cells grown in RPMI1640 with dialyzed fetal bovine serum (RPMI+ds) (AID 1963884). Also: nearly all actives have a fitted effect of over 35% in size. The following applies: SEM B-ALL cells, RPMI+dialyzed FBS, CellTiter-Glo viability, 48 h; series mostly up to 45.8 µM. The procedure, abridged:
as §1
Potency is read from the fitted curve at half-maximal effect.

Consider `CN(C)CCOc1ccc(-c2nc(-c3ccc4c(c3)CCC4=NO)c(-c3ccncc3)[nH]2)cc1`, for which, in experiment [1], the Potency result is “inactive”. Further, the Potency in experiment [2] is 18700 nM (active).
Turning to `O=C(NNC(=O)c1ccc(CNS(=O)(=O)c2ccc(F)c(Cl)c2)cc1)c1ccccc1`, the Potency result in experiment [1], in experiment [2], in experiment [3], in experiment [4], in experiment [5] and in [6] was “inactive” throughout. The Potency result in experiment [7] and in experiment [8] was “inactive” each time.
Consider `CC1=C(C(=O)O)N2C(=O)[C@@H](NC(=O)C(N)c3ccccc3)[C@H]2SC1` (some centres not stated), for which the Potency entry in experiment [1], in [2], in [3], in [4], in experiment [5] and in [6] was “inactive” each time. In addition, the Potency result in [7] and in experiment [8] was “inactive” each time.
Regarding `O=C(C=Cc1ccc(/C=C/C(=O)Nc2ccc(C3=NCCN3)cc2)cc1)Nc1ccc(C2=NCCN2)cc1`, the Potency entry in [1], in [2], in [3], in [4], in [5] and in [6] was “inactive” each time. Besides, the Potency result in [7] is “inactive”.
As for `CC/C(=C(/c1ccc(/C=C/C(=O)O)cc1)c1ccc2[nH]ncc2c1)c1ccc(F)cc1Cl`, the Potency in experiment [9] was 16600 nM (active); in [10] it was 15800 nM (active).
Take `CCc1ccc(C=C2SC(=S)NC2=O)cc1`: the Potency entry in [1] was “inactive”.
Take `Nc1ncnc2c1ncn2[C@@H]1O[C@H](CO)C[C@@H]1O`: the Potency entry in experiment [1], in experiment [2], in [3], in [4], in experiment [5] and in experiment [6] was “inactive” throughout.
As to `CC1(C)C(N(O)C(=O)Nc2ccc(Cl)cc2)N(c2ccc(Cl)cc2)C(=O)N1CC(=O)NN=CC=Cc1ccc([N+](=O)[O-])o1` (configuration not stated), the Potency entry in [1] was “inactive”.
For the molecule `Cc1c(-c2cccc3c(CCCOc4cccc5ccccc45)c(C(=O)O)n(Cc4cccnc4)c23)c(COc2ccc(N3CCN([S+](=O)([O-])N(C)C)CC3)cc2)nn1C`, the Potency entry in [1], in experiment [2], in [3], in experiment [4], in experiment [5] and in experiment [6] was “inactive” each time.
Turning to `CC(=O)N1CCN(c2ccc(OC[C@H]3CO[C@](Cn4ccnc4)(c4ccc(Cl)cc4Cl)O3)cc2)CC1`, the Potency result in [1], in [2] and in experiment [3] was “inactive” throughout.
With `CCc1cc2cc(OC)c(OC)cc2c(Cc2ccccc2)n1`, in [9], the Potency was 10600 nM (active). Also, the Potency entry in experiment [10] is “inactive”.
With `Nc1ncnc2c1ncn2[C@@H]1O[C@@H](CO)[C@H](O)[C@H]1O`, the Potency result in experiment [1], in experiment [2], in [3], in experiment [4], in experiment [5] and in experiment [6] was “inactive” each time.
On to `C[C@@H]1COCCN1c1cc(-c2ccnn2C)c2ccnc(-c3ccn[nH]3)c2n1`, for which the figures for the Potency in [9] and in [10] were 93.4 nM (active) and 158 nM (active), respectively.
With `CCOc1cc(C=C2C(=O)N(c3ccccc3)N=C2C)cc(Cl)c1OCC(=O)OC`, the Potency result in [1], in [2], in experiment [3], in experiment [4], in [5] and in experiment [6] was “inactive” throughout.
As for `CCCCCCCc1ccc(CCc2cccc(O)c2C(=O)O)cc1`, the Potency entry in [1], in experiment [2], in experiment [3], in [4] and in experiment [5] was “inactive” in each case.
In the case of `CC1(C)O[C@@H]2C[C@@H]3[C@H]4C[C@@H](F)C5=CC(=O)C=C[C@]5(C)[C@@]4(F)[C@@H](O)C[C@]3(C)[C@]2(C(=O)CO)O1`, the Potency entry in [1], in [2] and in experiment [3] was “inactive” throughout.
`C[C@H]1C[C@@H]2[C@@H]([C@@H](O)C[C@@]3(C)[C@H]2CC[C@]3(O)C(=O)CO)[C@@]2(C)C=CC(=O)C=C12`: the Potency entry in [1], in experiment [2] and in experiment [3] was “inactive” throughout.
On to `CN1CCC[C@H]1CCO[C@](C)(c1ccccc1)c1ccc(Cl)cc1`, for which the Potency result in experiment [1], in experiment [2], in experiment [3], in [4], in experiment [5] and in [6] was “inactive” in each case. Moreover, the Potency entry in experiment [7] and in [8] was “inactive” in each case.
On to `COc1ccc2c(c1)CC[C@H]1[C@@H]2CC[C@]2(C)[C@@H](NCCCCCCN3C(=O)C=CC3=O)CC[C@H]12`, for which the Potency result in [1], in [2], in [3], in [4], in experiment [5] and in [6] was “inactive” each time. In addition, the Potency result in [7], in experiment [8] and in experiment [11] was “inactive” each time.
For `Cc1c(O)cccc1C(=O)N[C@@H](CSc1ccccc1)[C@H](O)CN1C[C@H]2CCCC[C@@H]2C[C@@H]1C(=O)NC(C)(C)C`, the Potency result in [1], in [2], in [3], in experiment [4], in [5] and in [6] was “inactive” throughout. In addition, the Potency result in experiment [7], in experiment [8] and in experiment [11] was “inactive” each time.
Turning to `CCOc1ccc(Cc2cc([C@@H]3O[C@H](CO)[C@@H](O)[C@H](O)[C@@H]3O)ccc2Cl)cc1`, the Potency entry in experiment [1], in experiment [2], in experiment [3], in [4], in experiment [5] and in experiment [6] was “inactive” in each case. Besides, the Potency entry in experiment [7], in experiment [8] and in [11] was “inactive” throughout.
Take `COc1ccc2c3c1OC1C[C@@H](O)C=C[C@@]31CCN(C)C2` (some centres not stated): the Potency result in [1], in [2], in experiment [3], in [4], in [5] and in experiment [6] was “inactive” in each case. In addition, the Potency entry in [7], in [8] and in [11] was “inactive” throughout.
For the molecule `C=CC(=O)Nc1cccc(Nc2nc(NC3CCC(N(C)C)CC3)nc3c2ncn3C(C)C)c1` (configuration not stated), the Potency was 2960 nM (active) in experiment [1]; 2350 nM (active) in experiment [2]; 2350 nM (active) in experiment [3]; 3320 nM (active) in experiment [4]; 4180 nM (active) in [5]; 3320 nM (active) in experiment [6]. The values for the Potency in [7], in experiment [8] and in [11] were 1050 nM (active), 2090 nM (active) and 1050 nM (active), respectively.
Turning to `NS(=O)(=O)OC[C@@H]1C[C@@H](n2ccc3c(N[C@H]4CCc5ccccc54)ncnc32)C[C@H]1O`, the Potency was 526 nM (active) in [1]; 526 nM (active) in experiment [2]; 590 nM (active) in [3]; 2960 nM (active) in experiment [4]; 1660 nM (active) in experiment [5]; 2090 nM (active) in experiment [6]. Also, the Potency in experiment [7] is 1480 nM (active); in experiment [8] it was 1480 nM (active); in experiment [11], 1320 nM (active).
Consider `NC[C@@H]1O[C@@H](O[C@H]2[C@@H](O)[C@H](O[C@@H]3[C@@H](O)[C@@H](N)C[C@H](N)[C@H]3O[C@H]3O[C@H](CN)[C@@H](O)[C@@H](O)[C@H]3N)O[C@H]2CO)[C@H](N)[C@@H](O)[C@@H]1O`, for which the Potency result in experiment [1], in experiment [2], in experiment [3], in [4], in experiment [5] and in [6] was “inactive” throughout. Further, the Potency result in experiment [7], in experiment [8] and in experiment [11] was “inactive” throughout.
